Source: PubChem (several laboratories)
HIV RNase H inh-1: blocks HIV-1 RNase H cleavage of RNA/DNA duplex | RT-RNase H RNA/DNA duplex cleavage, fluorescence | inhibition, % at 10 µM | actives 1.9% (n = 65,000) | AID 565; in the data active = inhibition above about 50%
RmlCD inh mix: mixture blocks RmlC and RmlD coupled enzyme activity. actives 0.39% (n = 110,000). inhibition, % at 5.5 µM. RmlC/RmlD coupled enzyme inhibition, 384-well mixture HTS; in the data active = inhibition above about 30%, passing the limit was not always enough; inconclusive = no clear call, values can overlap the other calls
HIV RNase H inh-2: confirmation of HIV-1 reverse transcriptase RNase H inhibitors | AID 651 | shares compounds with HIV RNase H inh-1 | Recombinant RT RNase H, fluorescent RNA/DNA duplex cleavage | inhibition, % at 10 µM | actives 39% (n = 1,000); in the data active = inhibition above about 48%; inconclusive = no clear call, values can overlap the other calls
Starred values were filed as active, the others as inactive; ? = inconclusive; . = not tested or not shown. The entries come from a sample that favours hits as a whole.

SMILES	HIV RNase H inh-1	RmlCD inh mix	HIV RNase H inh-2
S=C(c1ccc(-c2ccccc2Cl)o1)N1CCOCC1	95*	-17	51*
Cn1cccc1C1Nc2ccccc2NC2=C1C(=O)CC(C)(C)C2 (stereo not drawn)	.	7	.
COc1ccc(OC)c2sc(N3CCN(c4ccccc4)CC3)nc12	75*	5	43
COC(=O)c1ccc2c(=O)n(Cc3ccc4c(c3)OCO4)c(SCC(=O)N3CCCC3)nc2c1	-9	.	.
N[C@@H](C(=O)N[C@@H]1C(=O)N2C(C(=O)O)=C(Cl)CS[C@H]12)c1ccccc1	59*	-9	33
CC(=O)c1ccc(NC(=O)c2ccc3nc(-c4ccco4)c(-c4ccco4)nc3c2)cc1	.	6	.
Cc1ccc2nc(NC(=O)CN(C)S(=O)(=O)c3cccc4nsnc34)sc2c1	51*	-14	39
Cc1ccc(-c2cc(C(F)F)n3ncc(C(=O)Nc4ccc(S(=O)(=O)Nc5ccccc5C)cc4)c3n2)cc1	.	22	.
O=C(CSc1nccn1-c1ccc(Cl)cc1)NCc1ccc2c(c1)OCO2	-35	13	.
COC(=O)C1=C(C(=O)OC)[C@@H]2N(Cc3ccccc3)c3ccccc3[C@@]23C[C@@H](C(=O)OC)N(C(=O)NC(C)(C)C)C3=N1	.	-11	.
CC1(C)CC(=O)C2=C(C1)OC(N)=C(C#N)C2C#Cc1ccccc1 (stereo not drawn)	60*	18	5
C=CCn1c(N)c(C(=O)NCCC2=CCCCC2)sc1=S	81*	6	87*
COc1ccc(-c2cc(=Nc3ccc(C)cc3)c3ccccc3o2)cc1	.	14	.
Oc1ccc(C[C@@H]2CNC(=S)N2CCCCC2CCCCC2)cc1	.	-10	.
Cc1ccc(-c2cc(C(=O)Nc3nn[nH]n3)c3ccccc3n2)cc1	.	7	.
Cn1c(-c2ccc3c(c2)OCO3)cnc1NC(=O)CCC(=O)NCCc1ccccc1	84*	-6	42
COC(=O)/C(=C(/F)Sc1cc(C)c(O)c(C)c1)C(F)(F)F	.	-7	.
O=[N+]([O-])c1cccc(-c2nnn(C34CC5CC(CC(C5)C3)C4)n2)c1	.	-6	.
c1coc(-c2nnc3sc(C4CCCCC4)nn23)c1	75*	-6	?
CC(=O)n1cc([C@H]2C=C(C(N)=O)O[C@@H](OCc3ccc(CO)cc3)C2)c2ccccc21	.	12	.
CCOC(=O)CSc1nc2cc(C)cc(C)c2cc1C#N	10	7	.
CCC1CCCCN1c1nc2c(c(=O)n(C)c(=O)n2C)n1CCSc1nc2ccccc2o1 (stereo not drawn)	-9	.	.
NC(=O)CNC(=O)[C@@H]1CC2(CC(c3ccc(Cl)cc3)=NO2)CN1C(=O)c1ccccc1 (stereo partly drawn)	.	6	.
C=C1CCN([C@@H](Cc2ccccc2)C(=O)NCc2ccc(Cl)cc2)S(=O)(=O)c2ccccc21	.	-10	.
N#Cc1c(N)sc(=S)c2c1CCCC2	67*	0	-6
SMILES	HIV RNase H inh-1	RmlCD inh mix	HIV RNase H inh-2
CC(Cc1ccc(O)c(O)c1)C(C)Cc1ccc(O)c(O)c1 (stereo not drawn)	99*	-15	59*
O=C(O)C1C2C=CC(O2)C1C(=O)Nc1ccc(S(=O)(=O)Nc2ccccc2)cc1 (stereo not drawn)	58*	.	16
CCOC(=O)c1cc(C)n(Cc2ccc(OCC)c(OC)c2)c1C	.	6	.
COCCOC(=O)c1c(N)n(Cc2ccccc2)c2nc3ccccc3nc12	6	54	.
CC1CCN(C(=O)CCNC(=O)Cn2cnc3sc4c(c3c2=O)CCCC4)CC1	.	-14	.
O=C(c1coc(=O)c(Br)c1)N1CCCc2ccccc21	2	30	.
Cc1ccc2cc(CCNC(=O)c3ccco3)c(=O)[nH]c2c1	2	12	.
O=S(=O)(c1ccc2c(c1)OCCO2)N1CCC(n2nnc3cc(F)ccc32)CC1	-2	-9	.
CCC1OC23CCCCC2C(C#N)(C(=N)O3)C1(C#N)C#N (stereo not drawn)	.	-4	.
O=C(NCc1ccccc1)C1=C[C@@H](c2coc3ccccc3c2=O)C[C@@H](OCc2ccc(CO)cc2)O1	.	-10	.
CC(C)(C)c1ccc(-c2nnc3sc(-c4ccncc4)nn23)cc1	95*	-3	58*
O=C(O)C1=C[C@@H](c2coc3ccccc3c2=O)C[C@@H](OCCCCO)O1	.	8	.
Cc1ccc2cc(C#N)c(SCC(=O)NCC3CCCO3)nc2c1 (stereo not drawn)	-37	-1	.
Cc1nn(C(=O)c2ccco2)c(C)c1CN1C(=O)c2ccccc2C1=O	-19	8	.
Fc1ccc(CSc2nc3ncccc3[nH]2)cc1	61*	-11	13
O=C(O)C1C2C=CC(O2)C1C(=O)Nc1ccc(S(=O)(=O)N2CCc3ccccc32)cc1 (stereo not drawn)	-14	5	.
COc1ccc(OC)c(S(=O)(=O)NCc2ccccc2)c1	16	3	.
O=C(COC(=O)c1ccccc1Nc1cccc(C(F)(F)F)c1)NCc1ccco1	.	11	.
CCOC(=O)c1nn(-c2ccc(C)c(C)c2)c(=O)c2c(N)scc12	.	-15	.
COc1ccc2c(=O)c(-c3ccc4c(c3)OCO4)coc2c1	.	-13	.
c1ccc2c(c1)[nH]c1nc(SCCN3CCOCC3)nnc12	83*	26	0
CN(C)CCCN1C(=O)C(=O)/C(=C(/O)c2ccc(S(=O)(=O)N(C)C)cc2)C1c1ccncc1 (stereo not drawn)	-2	.	.
COc1ccc(-c2[nH]c(-c3ccc(C)cc3)nc2SCC(=O)NCc2ccco2)cc1OC	.	7	.
COc1ccc(CCNC(=O)c2cc3c(=O)n4cccc(C)c4nc3n(Cc3ccncc3)c2=N)cc1	-2	.	.
